Laboratory results from PubChem BioAssay (NCI).
About 79,000 compounds went through this panel and 15% of them were active in at least one assay; those are over-represented in the sample as a whole. Calls of active or inactive are those of the source. No stated cut-off is given here; in the data, active means growth inhibition above about 70%; inactive means the rest.

Legend:
[1] = NCI Yeast Anticancer Drug Screen. Data for the rad50 strain (AID 155);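 further: 0% = growth of vehicle-only cultures of the same strain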; conditions: S. cerevisiae rad50 strain growth inhibition, active compounds read high
Summary of the method: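 Inhibition values express reduced yeast growth in compound-treated cultures relative to vehicle-treated controls.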

[2] = NCI Yeast Anticancer Drug Screen. Data for the mec2-1 strain (AID 157); conditions: S. cerevisiae mec2-1 strain, active compounds read high
Summary of the method: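 Using mec2-1 yeast: add compound, measure growth, express inhibition versus vehicle-treated cultures.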

[3] = NCI Yeast Anticancer Drug Screen. Data for the sgs1 mgt1 strain (AID 161);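 further: 0% = growth of cultures given vehicle only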; conditions: S. cerevisiae sgs1 mgt1 strain, active compounds read high
Summary of the method: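 This yeast growth screen uses a strain with defined DNA-repair lesions; compound-treated growth is compared with vehicle-treated growth.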

[4] = NCI Yeast Anticancer Drug Screen. Data for the cln2 rad14 strain (AID 165);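 further: 0% = growth equal to vehicle treated cultures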; conditions: S. cerevisiae cln2 rad14 strain, active compounds read high
Summary of the method: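 Yeast strain cln2 rad14, bearing defects in cell cycle control and DNA repair, serves as the test system; values reflect growth inhibition compared with vehicle.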

[5] = NCI Yeast Anticancer Drug Screen. Data for the bub3 strain (AID 167); conditions: S. cerevisiae bub3 mutant strain, active compounds read high
Summary of the method: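 Steps: expose the mutant yeast strain to compound; grow alongside vehicle-treated cultures; measure growth; express inhibition against the vehicle cultures.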

[6] = NCI Yeast Anticancer Drug Screen. Data for the mlh1 rad18 strain (AID 175); conditions: S. cerevisiae mlh1 rad18 strain growth inhibition, active compounds read high
Summary of the method: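 Steps: expose repair-defective yeast to compound; measure growth; express inhibition against vehicle-treated controls.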

[7] = at 5.0 µM (retest, dose inferred, filed as 0.5)
[8] = at 50.0 µM (retest, dose inferred, filed as 5.0)

Measured: growth inhibition

CCOc1ccc2nc([NH-])sc2c1.CCOc1ccc2nc([NH-])sc2c1.CCOc1ccc2nc([NH-])sc2c1.CCOc1ccc2nc([NH-])sc2c1.[Cl][Rh][Cl]
active: [6]; [8] 81% | [6]; at 50.0 µM 80%
inactive: [1]; [7] -5% | [1]; [8] 46% | [1]; at 50.0 µM 29.9% | [2]; [7] 0% | [2]; [8] 32% | [2]; at 50.0 µM 31.6% | [3]; [7] 4% | [3]; [8] 63% | [3]; at 50.0 µM 67.2% | [4]; [7] -5% | [4]; [8] 26% | [4]; at 50.0 µM 30.1% | [5]; [7] -10% | [5]; [8] 34% | [5]; at 50.0 µM 0.25% | [6]; [7] 6%

O=[N+]([O-])C1=Cc2cc(Cl)ccc2OC1c1cccc2ccccc12 (configuration not stated)
active: [1]; [7] 98% | [1]; [8] 83% | [1]; at 50.0 µM 80.5% | [2]; [7] 97% | [2]; [8] 81% | [2]; at 50.0 µM 88.2% | [3]; [7] 97% | [3]; [8] 86% | [3]; at 50.0 µM 84.2% | [4]; [7] 97% | [4]; [8] 80% | [4]; at 50.0 µM 87.1% | [5]; [7] 97% | [5]; [8] 91% | [5]; at 50.0 µM 85.5% | [6]; [7] 98% | [6]; [8] 87% | [6]; at 50.0 µM 75.8%

CC1=NC(=Cc2cccc(Cl)c2)C(=O)N1n1c(-c2ccccc2)nc2ccccc2c1=O
active: [1]; [8] 73% | [2]; [8] 77% | [3]; [8] 71% | [3]; at 50.0 µM 79.4% | [4]; [8] 84% | [4]; at 50.0 µM 78% | [5]; [8] 86% | [5]; at 50.0 µM 74.7% | [6]; [8] 81% | [6]; at 50.0 µM 81.7%
inactive: [1]; [7] 18% | [1]; at 50.0 µM 68.5% | [2]; [7] 21% | [2]; at 50.0 µM 69.9% | [3]; [7] 11% | [4]; [7] 16% | [5]; [7] -9% | [6]; [7] 11%

CN(C)CC1CC/C(=C\c2ccc(Cl)c(Cl)c2)C1=O (configuration not stated)
inactive: [1]; [7] 21% | [2]; [7] 44% | [3]; [7] 25% | [4]; [7] 37%
active: [1]; [8] 98% | [1]; at 50.0 µM 93.1% | [2]; [8] 99% | [2]; at 50.0 µM 93.6% | [3]; [8] 98% | [3]; at 50.0 µM 92.4% | [4]; [8] 99% | [4]; at 50.0 µM 91.3% | [5]; [7] 74% | [5]; [8] 99% | [5]; at 50.0 µM 91.5% | [6]; [7] 84% | [6]; [8] 99% | [6]; at 50.0 µM 90.2%

Cc1ccccc1NC(=O)C1C(=O)N(c2ccccc2C)C(=O)/C1=N/O (configuration not stated)
inactive: [1]; [7] -21% | [1]; [8] 3% | [1]; at 50.0 µM -21.4% | [2]; [7] 3% | [2]; [8] 4% | [2]; at 50.0 µM 2.95% | [3]; [7] -4% | [3]; [8] -19% | [3]; at 50.0 µM -4.55% | [4]; [7] -6% | [4]; [8] 6% | [4]; at 50.0 µM -26.6% | [5]; [7] 0% | [5]; [8] 1% | [5]; at 50.0 µM -5.25% | [6]; [7] -1% | [6]; [8] -2% | [6]; at 50.0 µM 3.65%

COc1cc(C(c2ccccc2)c2ccccc2)c2ccccc2c1O
inactive: [1]; [7] 15% | [1]; [8] 51% | [1]; at 50.0 µM 33.3% | [2]; [7] 15% | [2]; [8] 41% | [2]; at 50.0 µM 16.6% | [3]; [7] -17% | [3]; [8] 25% | [3]; at 50.0 µM 61.4% | [4]; [7] 13% | [4]; at 50.0 µM 44.9% | [5]; [7] 8% | [5]; at 50.0 µM 40.2% | [6]; [7] 24%
active: [4]; [8] 73% | [5]; [8] 70% | [6]; [8] 75% | [6]; at 50.0 µM 74%

O=C1CSC(=S)N1c1ccc(F)cc1F
active: [1]; [8] 86% | [1]; at 50.0 µM 89.8% | [2]; [8] 82% | [3]; [8] 78% | [5]; [8] 84% | [5]; at 50.0 µM 83.8% | [6]; [8] 89% | [6]; at 50.0 µM 70.2%
inactive: [1]; [7] 8% | [2]; [7] -2% | [2]; at 50.0 µM 22.6% | [3]; [7] 10% | [3]; at 50.0 µM 65.2% | [4]; [7] -3% | [4]; [8] 16% | [4]; at 50.0 µM -9% | [5]; [7] -3% | [6]; [7] 3%

O=C(c1ccccc1)C(Cl)c1ccccc1 (configuration not stated)
active: [1]; [8] 99% | [1]; at 50.0 µM 91.6% | [2]; [8] 99% | [2]; at 50.0 µM 95.2% | [3]; [8] 97% | [3]; at 50.0 µM 97.5% | [5]; [8] 99% | [5]; at 50.0 µM 94% | [6]; [8] 99% | [6]; at 50.0 µM 95.2%
inactive: [1]; [7] 9% | [2]; [7] -12% | [3]; [7] 1% | [4]; [7] 0% | [4]; [8] 41% | [4]; at 50.0 µM 44% | [5]; [7] 51% | [6]; [7] 0%

OC1CCN(c2c3ccccc3nc3ccccc23)CC1
active: [1]; [8] 85% | [3]; [8] 94% | [6]; [8] 81%
inactive: [1]; [7] 21% | [1]; at 50.0 µM 12.2% | [2]; [7] 7% | [2]; [8] 67% | [2]; at 50.0 µM 11.4% | [3]; [7] 32% | [3]; at 50.0 µM 2.65% | [4]; [7] 24% | [4]; [8] 23% | [4]; at 50.0 µM 37.4% | [5]; [7] 1% | [5]; [8] 19% | [5]; at 50.0 µM 5.55% | [6]; [7] 8% | [6]; at 50.0 µM 15%
